# PubChem BioAssay AID504466 (National Center for Advancing Translational Sciences (NCATS), 2011)
# In all, about 330,000 compounds went through this assay and about 4,200 (1.3%) were called active. Inconclusive results (about 6%) are left out. What follows is part of a selection rich in actives, with near analogues and random picks from the rest. A number with no mark means an inactive call. The call rests on the fitted dose curve; in most records, active means well fitted activation curve with a large enough effect; inconclusive means small, poorly fitted or top-dose-only effect; inactive means no such curve, though single readings can be large or run the other way.
# Assay: qHTS screen for small molecules that induce genotoxicity in human embryonic kidney (HEK293T) cells expressing luciferase-tagged ELG1; further: nearly all actives have a fitted effect of over 60% in size; on activity change, positive = activation: % of control where 0% means no effect
# Details: HEK293T ELG1-luciferase reporter, luminescence, 16 h; series mostly up to 46 µM; activity change, positive = activation: at the top concentration
# Source text: NIH Molecular Libraries Probe Production Network [MLPCN] NIH Chemical Genomics Center [NCGC] MLPCN Grant: 1 R03 MH092164-01 Assay Provider: Kyungjae Myung, NHGRI, NIH Keywords: MLPCN, qHTS, NCGC, genotoxicity, cancer Assay Overview: Cancer cells divide rapidly compared to normal cells in the body. During cell division, cancer cells need to duplicate their genome by DNA replication. The failure of genome duplication leads to cancer cells' death. Therefore, inhibitors of DNA replication could specifically kill cancer cells. Based on this concept, many chemotherapeutic agents were developed and have been used to treat cancer patients. However, there are a limited number of agents available in the clinical setting, and some of those that do exist have low efficacy and severe side effects. Therefore, if we can find the compounds that effectively block DNA replication either by directly damaging DNA or by inhibiting other cellular mechanisms, the options for cancer treatment will be broadened. With this in mind, we developed a quantitative high-throughput ELG1-luciferase reporter gene assay. Since the level of human ELG1 protein is enhanced in response to genetic stresses, increases in luciferase activity can be used to identify compounds that cause genetic stress.
# Assay Protocol Summary: For genotoxicity screening, 2,000 cells in 5 uL/well were dispensed into white, solid-bottom 1536-well plates using a solenoid-based dispenser. Following transfer of 23 nL compound or DMSO vehicle by a pin tool, the plates were incubated 16 hr at 37 °C and 5% CO2. 5 ul ONE-Glo (Promega) was then added to each plate and following a 30 min incubation at room temperature, luciferase activity was quantified on a ViewLux CCD-based plate reader.
# Potency means the concentration at half of the fitted maximal effect.
SMILES,Potency,"activity change, positive = activation [%]"
Cc1cc(Cl)c(S(=O)(=O)Nc2ccc3c(c2)OCCO3)cc1OCC(N)=O,23.1 µM (active),
COc1ccc(C2=Nn3c(nnc3-c3ccccc3OC)SC2)cc1OC1CCCC1,,-7.28
COc1ccc(-n2ncc3c(SCC(=O)NNC(C)=O)ncnc32)cc1,,15.2
CCC(CO)Oc1cc(NC(=O)c2ccc(Cl)cc2)c2ncn(C(C)C)c2c1 (centres undefined),,5
CC1CCCC(NC(=O)c2cc(S(=O)(=O)N3CCCCC3)ccc2Cl)C1C (centres undefined),,-3.83
COc1ccccc1-c1cc(C(=O)N2CCCCC2)no1,3.66 µM (active),
O=C(CSc1ncnc2sccc12)NC1CCS(=O)(=O)C1 (centres undefined),,1.63
O=C(CSc1nc2ccccc2c(=O)n1-c1ccc(F)cc1)NC1CC1,,4.22
CCNC(=O)N(CC)C[C@H]1N[C@@](CC)(C(=O)OC)[C@H]2C(=O)N(Cc3ccccc3)C(=O)[C@@H]12,,0.0201
COc1ccc(NC(=O)COC(=O)c2n[nH]c3ccccc23)c(OC)c1,,-1.81
COc1ccc(NS(=O)(=O)c2ccc(C(=O)Nc3c(C)n(C)n(-c4ccccc4)c3=O)cc2)cc1,,1.95
Cc1cc(S(=O)(=O)N2CCOCC2)ccc1OCC(=O)N1CCOCC1,,-0.859
O=C(OCCN1C(=O)c2ccccc2C1=O)Oc1ccccc1,,0.764
O=C(Nc1cccc(S(=O)(=O)N2CCCCC2)c1)c1ccc2c(c1)OCO2,,-5
CN(C(=O)COC(=O)c1cc(=O)[nH]c2ccccc12)C1CCCCC1,,18.4
Cc1ccccc1Nc1nc(N)nc(CSc2ccccc2)n1,9.2 µM (active),
COc1ccccc1N1CCN(C(=O)CSc2ncnc3c2cnn3-c2ccc(C)c(C)c2)CC1,,0.292
CCOC(=O)C1CCN(CC(=O)Nc2ccc(OC)c(S(=O)(=O)N3CCCCC3)c2)CC1,,-1.03
COc1cc2ccccc2cc1C(=O)Nc1ccc(NC(=O)c2cccs2)cc1,,-6.8
Cc1ccc(NC(=O)NC(=O)c2ccccc2)cc1F,,28.6
Cc1ccc(Oc2nc(-c3ccccn3)nc3ccccc23)cc1,,-14.1
CN(CC(=O)NCCc1ccc(S(N)(=O)=O)cc1)CC(=O)Nc1ccc(F)c(F)c1F,,-0.661
Cc1nn2c(=O)cc(COC(=O)c3ccc(NC(=O)C(C)(C)C)cc3)nc2s1,,-1.82
Cc1cc(=O)oc2cc(OCC3CC(c4ccccc4Cl)=NO3)ccc12 (centres undefined),7.94 µM (active),
CCN(CC)S(=O)(=O)c1ccc(C)c(NC(=O)COc2ccc(Br)cc2Cl)c1,,8.73

SMILES,Potency,"activity change, positive = activation [%]"
CCN(C(=O)COC(=O)c1ccccc1O)c1cccc2ccccc12,,-3.96
Cc1nn(C)cc1N1C(=O)c2cccc3c(N)ccc(c23)C1=O,,4.07
O=C(Nc1ccccc1N1CCN(C(=O)c2ccccc2)CC1)c1ccc2c(c1)OCO2,,-0.629
Cc1ccc(S(=O)(=O)N2C[C@@H]3CCCC[C@@H]3[C@@H](C)[C@H]2c2cn(Cc3ccccc3)c3ccc(F)cc23)cc1,,-5.58
O=C(Nc1cccnc1)c1noc2c1CCCCC2,2.31 µM (active),
CSc1ncccc1C(=O)Nc1cccc(S(=O)(=O)N2CCOCC2)c1,,0.493
Cc1cccc(NC(=O)COc2ccccc2C)n1,18.4 µM (active),
COc1ccc(-c2csc3nc(-c4ccccc4F)oc(=O)c23)cc1OC,,12.1
O=C(COc1cccnc1[N+](=O)[O-])Nc1ccc(Cl)cc1F,,26.2
Cc1ccc2cc3cc(C(=O)N4CCCCCC4)oc3nc2c1,0.731 µM (active),
Cc1cccc(NC(=O)Nc2ccc(OCc3ccccc3)cc2)n1,,4.5
Cc1ccc(S(=O)(=O)NCC(=O)NNC(=O)c2ccc(Br)cc2)cc1C,,0.75
O=C(Nc1ncccc1O)c1ccc(C(=O)c2ccccc2)cc1,18.3 µM (active),
Cc1ccc2nc(NC3=NCN(CCc4ccccc4)CN3)nc(C)c2c1,,-4.53
COc1cc2c(cc1OC)/C(=C/C(=O)c1ccc(NC(C)=O)cc1)NCC2,,9.13
COc1ccc(S(=O)(=O)N(C)C[C@H]2Oc3ccc(NS(=O)(=O)c4cccs4)cc3CC(=O)N([C@H](C)CO)C[C@H]2C)cc1,,3.98
Cn1nnnc1SCC(=O)Nc1sccc1C(N)=O,,4.53
CC(C)N(C(=O)[C@H]1C[C@H](CC(=O)NCCC2=CCCCC2)C(=O)N2CCc3c([nH]c4cc(CCC(=O)N(C)C)ccc34)[C@]12C)C(C)C,,3.22
COc1ccc(-c2nc3cnccn3c2NC2CCCCC2)cc1-c1cccc(Cl)c1,,-2.5
C=CCSc1nnc(NC(=O)c2ccc(NC(C)=O)cc2)s1,,9
Cc1ccc(NS(=O)(=O)c2ccc(C(C)C)cc2)cc1S(=O)(=O)N1CCOCC1,,-5.95
Cc1ccnc(Nc2nc3ccccc3s2)n1,2.06 µM (active),
O=C(NCc1ccc2c(c1)OCO2)c1cc([N+](=O)[O-])ccc1N1CCOCC1,,-2.21
COc1cc(/C=N/Nc2nn3cnnc3c3ccccc23)cc(OC)c1OC,,-0.781
